# Assay results from PubChem BioAssay AID504408 (Broad Institute, 2011).
# The whole screen tested about 300,000 compounds, of which about 5,200 (1.7%) were called active. The full list was thinned out, with actives kept by preference. Values without a mark were called inactive.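 Rule for the calls: active = mean replicate activation of at least 50% with a set share of replicates each reaching 50%; inconclusive = only one of those two conditions met; inactive = mean below 50% and too few replicates reaching it.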
# Assay: HSF-1 activators, primary screen, NIH3T3-HGL cells, MG132 stress, luminescence, single point (AID 504408);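 note: 0% = median of the neutral control wells and 100% = twice that signal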
# Conditions: NIH3T3-HGL HSF-1 luciferase reporter, MG132, 8 h; at 9 µM; active compounds read high
row,Structure (SMILES),activation
1,O=C1NC(=O)N(Cc2ccco2)C(=O)/C1=C\c1ccc(-c2ccc(F)cc2)o1,14.8%
2,O=C1NC(=O)N(CCc2ccc(F)cc2)C(=O)/C1=C/C=C/c1ccccc1,196% (active)
3,O=C(CCN1CCCCC1)NCC(=O)Nc1ccc(Br)cc1C(=O)c1ccccc1,-6.9%
4,O=C(CSC1c2ccccc2-c2ccccc21)N/N=C/c1ccccc1,-4.94%
5,O=C(COC(=O)c1ccccc1)Nc1ccc(Cl)cc1C(=O)c1ccccc1,-9.79%
6,COC(=O)C(c1ccccc1)N1CCCCCC1 (stereo not given),1.63%
7,O=C(O)C1CSC(c2cccnc2)N1 (stereo not given),3.54%
8,CC[C@H]1CC2CN3CCc4c([nH]c5ccccc45)C(C(=O)OC)(C2)C13 (stereo not given in full),3.35%
9,CCOc1ccc(CN(CCCl)CCCl)cc1C(=O)OC,68.2% (active)
10,C=CCn1c(O)c(/C=N/N2CCOCC2)c(=O)[nH]c1=S,35%
11,CCOC(=O)C1SC2(C(F)(F)C(F)F)CC1(O)c1c(c(OC)c3occc3c1OC)O2 (stereo not given),-4.08%
12,COc1ccc(C2NCc3ccc4c(c3-n3cccc32)OCO4)cc1OC (stereo not given),4.67%
13,CC12CCC3C(CCC4CC(=O)CCC43C)C1CC(=NO)C2=O (stereo not given),-22.3%
14,O=C(O)COc1ccccc1/C=C1\C(=O)NC(=O)N(CCC2=CCCCC2)C1=O,10%
15,CN(C)CC1Oc2ccccc2OC1(O)c1ccccc1 (stereo not given),89.4% (active)
16,COc1ccc(-n2c(-c3ccccc3)nc3ccccc3c2=O)cc1,-4.8%
17,O=C(NC(=S)N1C[C@H]2C[C@H](C1)c1cccc(=O)n1C2)c1ccc(F)cc1,-0.361%
18,COC(=O)N1C(c2ccccc2)C1c1ccccc1 (stereo not given),50.1% (active)
19,CNC(=O)O/N=C(\N)Cc1csc2ccc(Cl)cc12,27.8%
20,CCCOC(=O)C1C2c3ccccc3C(c3ccccc32)C1C(=O)O (stereo not given),-7.72%
